Results taken from article PMC5540273 (PLoS ONE, 2017).

Assays:
Conditions in all cases: concentration: 1 μM, replicates: in singlicate; n = 1
RIOK1 = system: RIOK1
RIOK2 = system: RIOK2
RIOK3 = system: RIOK3
RIPK1 = system: RIPK1
RIPK2 = system: RIPK2
RIPK4 = system: RIPK4
RIPK5 = system: RIPK5
ROCK1 = system: ROCK1
ROCK2 = system: ROCK2
ROS1 = system: ROS1
[1] = system: RPS6KA4(Kin.Dom.1-N-terminal)
[2] = system: RPS6KA4(Kin.Dom.2-C-terminal)
[3] = system: RPS6KA5(Kin.Dom.1-N-terminal)
[4] = system: RPS6KA5(Kin.Dom.2-C-terminal)
[5] = system: T1, RSK1(Kin.Dom.1-N-terminal)
T1 construct: gene RPS6KA1

[6] = system: T2, RSK1(Kin.Dom.2-C-terminal)
T2 construct: gene RPS6KA1

[7] = system: T3, RSK2(Kin.Dom.1-N-terminal)
T3 construct: gene RPS6KA3

[8] = system: T4, RSK2(Kin.Dom.2-C-terminal)
T4 construct: gene RPS6KA3

[9] = system: T5, RSK3(Kin.Dom.1-N-terminal)
T5 construct: gene RPS6KA2

[10] = system: T6, RSK3(Kin.Dom.2-C-terminal)
T6 construct: gene RPS6KA2
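Also: KINOMEscan kinase panel screen.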

SMILES	%Inh (RIOK1) [%]	%Inh (RIOK2) [%]	%Inh (RIOK3) [%]	%Inh (RIPK1) [%]	%Inh (RIPK2) [%]	%Inh (RIPK4) [%]	%Inh (RIPK5) [%]	%Inh (ROCK1) [%]	%Inh (ROCK2) [%]	%Inh (ROS1) [%]	%Inh [1] [%]	%Inh [2] [%]	%Inh [3] [%]	%Inh [4] [%]	%Inh [5] [%]	%Inh [6] [%]	%Inh [7] [%]	%Inh [8] [%]	%Inh [9] [%]	%Inh [10] [%]
FC(F)(F)c1ccc(/C=C/c2cncnc2Nc2ccc3[nH]c(Cc4ccccc4)nc3c2)cc1 [GW709199]	33	0	2	11	11	0	0	0	0	0	25	0	0	6	3	0	11	48	13	0
O=C(Nc1n[nH]c2cc(-c3ccoc3)ccc12)C1CC1 [SB-738481]	68	5	0	28	0	17	3	0	0	9	0	11	0	0	12	0	1	0	0	2
O=C(Nc1cccc(Oc2ccc3nc(NC(=O)C4CC4)cn3n2)c1)c1ccccc1C(F)(F)F	64	0	76	15	11	0	0	0	0	0	35	0	0	17	6	0	0	55	6	0
CCc1ccc(-c2ccc3c(c2)-c2c(cnn2C)S(=O)(=O)N3C)cc1	0	12	0	0	0	9	26	0	0	3	5	0	7	0	10	0	0	29	17	13
Nc1ncnc2c1nc(-c1ccccc1)n2-c1ccccc1 [SKF-97293]	0	1	6	3	7	27	36	56	43	15	9	10	16	11	19	0	40	27	18	0
Cl.Cl.NCC(NCc1ccc(-c2ccnc3[nH]ccc23)s1)c1ccccc1 (stereo not drawn) [GSK1321565]	100	44	98.4	2	0	47	0	100	99.4	60	16	57	32	53	25	0	36	0	39	14
Cl.Cl.NCC(NC(=O)c1cc(-c2ccccc2)c(-c2ccnc3[nH]ccc23)s1)c1ccccc1 (stereo not drawn) [GSK1321561]	69	45	88	24	24	0	0	99.8	98.9	19	24	0	4	0	0	62	14	61	0	0
COc1ccc(Nc2nccc(N3CCC(NC(=O)Nc4cccc(OC)c4)C3)n2)cc1 (stereo not drawn) [GSK1379742]	34	4	25	0	0	0	0	0	2	13	15	0	10	0	0	0	15	1	0	0
NCCCC(NC(=O)c1cc(Br)c(-c2ccnc3[nH]ccc23)s1)c1ccccc1.O=C(O)C(F)(F)F.O=C(O)C(F)(F)F (stereo not drawn) [GSK1287544]	91.8	66	76	53	0	6	1	99.4	92.8	10	53	1	51	5	0	0	29	0	12	0
